Measurements reported in PubChem BioAssay (NCATS).
Values without a mark were called inactive. Records with an inconclusive call do not appear. Active and inactive are the calls of the source. Calls come from the whole dose curve; as a rule, active = well fitted curve in the direction sought with a large enough effect; inconclusive = small, poorly fitted or top-dose-only effect, or another doubt; inactive = no such curve, though single readings can be large; an effect the other way counts as inactive or inconclusive.

target: Phospholipid hydroperoxide glutathione peroxidase GPX4 (Homo sapiens) (UniProt P36969); experiment: Primary qHTS Assay for Inhibitors of Recombinant Selenoprotein Glutathione Peroxidase 4 (GPX4) (AID 1845192); conditions: recombinant GPX4, GR-coupled NADPH fluorescence, 15 min; series mostly up to 50 µM; activity change, negative = inhibition: at the top concentration; note: nearly all actives have a fitted effect of over 65% in size; for activity change, negative = inhibition: % is set by controls: 0 for no effect and ±100 for the full control effect
Method in brief: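 Steps: GPX4 plus compound, 30 min RT; add GR/GSH/NADPH master mix; start with cumene hydroperoxide; read 340/450 nm fluorescence at 0 and 15 min. Finals were 200 nM GPX4, 1 mM GSH, 0.5 mM CHP, 0.5 mM NADPH, 100 nM GR.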

Phospholipid hydroperoxide glutathione peroxidase GPX4 (Homo sapiens), sequence (P36969 whole entry, looked up): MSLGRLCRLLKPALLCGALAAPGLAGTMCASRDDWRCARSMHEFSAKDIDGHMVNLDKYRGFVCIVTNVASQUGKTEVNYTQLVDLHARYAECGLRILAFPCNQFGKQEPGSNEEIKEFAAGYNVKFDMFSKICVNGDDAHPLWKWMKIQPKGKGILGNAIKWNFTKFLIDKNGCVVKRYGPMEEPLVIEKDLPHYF

Structure (SMILES)	activity change, negative = inhibition [%]	Potency	outcome
CC(C)(C)NCC(O)c1cc(Cl)c(N)c(Cl)c1 (stereo not drawn)	0.928		
Cn1cc(C2=C(c3cn(C4CCN(Cc5ccccn5)CC4)c4ccccc34)C(=O)NC2=O)c2ccccc21	-9.29		
CNC(=O)c1ccc(N2C(=S)N(c3ccc(C#N)c(C(F)(F)F)c3)C(=O)C23CCC3)cc1F		inactive	
CC(=O)Nc1cc([As](=O)(O)O)ccc1O			inactive
CN(C)[C@@H]1C(=O)C(C(N)=O)=C(O)[C@@]2(O)C(=O)C3=C(O)c4c(O)cccc4[C@@](C)(O)[C@H]3C[C@@H]12	-14.8		
CCN(CC)C(=O)N[C@@H]1C=C2c3cccc4[nH]cc(c34)C[C@@H]2N(C)C1	3.6		
CC(C)NCC(O)c1ccccc1Cl (stereo not drawn)	-4.22		
COC1(CS(=O)c2ccccc2)CCN(CCc2c[nH]c3ccc(F)cc23)CC1 (stereo not drawn)	-5.87		
CN(C)CCN(C)CCc1ccc(Cl)c(Cl)c1			inactive
Oc1cccc2cccnc12		inactive	
CN1CCN(C(=O)O[C@H]2c3nccnc3C(=O)N2c2ccc(Cl)cn2)CC1			inactive

target: Luciferin 4-monooxygenase (Photinus pyralis) (UniProt P08659); experiment: Primary firefly luciferase (FLuc) qHTS assay for identification of artifact compounds. (AID 1845220); conditions: purified firefly luciferase, luminescence, 5 min; series mostly up to 54.1 µM; activity change, negative = inhibition: at the top concentration; note: nearly all actives have a fitted effect of over 60% in size;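 for activity change, negative = inhibition: plate controls were DMSO vehicle for no effect and no enzyme for full effect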
Method in brief: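 Enzymatic FLuc inhibition assay: compounds pre-exposed to luciferin/ATP (10 uM each) for 15 min, then purified P. pyralis enzyme at 10 nM added. Read-out: luminescence at 5 min.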

Structure (SMILES)	activity change, negative = inhibition	outcome
COC[C@H]1OC(=O)c2coc3c2[C@@]1(C)C1=C(C3=O)C2CCC(=O)[C@@]2(C)C[C@H]1OC(C)=O (stereo partly drawn)	-3.63%	
O=C(O)C(=O)c1cn(Cc2ccccc2)c2ccc(-c3ccc(OC(F)(F)F)cc3)cc12		inactive
C[C@H]1O[C@@H](O[C@H]2[C@@H](O)C[C@H](O[C@H]3[C@@H](O)C[C@H](O[C@H]4CC[C@@]5(C)[C@H](CC[C@@H]6[C@@H]5CC[C@]5(C)[C@@H](C7=CC(=O)OC7)CC[C@]65O)C4)O[C@@H]3C)O[C@@H]2C)C[C@H](O)[C@@H]1O	-3.51% [at 25.7 µM]	
CNC(=O)c1ccc(N2C(=S)N(c3ccc(C#N)c(C(F)(F)F)c3)C(=O)C23CCC3)cc1F	3.79%	

test system: not listed separately; experiment: Primary fluorescence-based thiol-reactive (MSTI) qHTS assay for identification of artifact compounds. (AID 1845221); conditions: MSTI thiol-reactivity probe, 1 h; series mostly up to 53.8 µM; activity change, negative = thiol reactive: at the top concentration;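 note: thiol-reactive compounds lower the probe fluorescence signal; nearly all actives have a fitted effect of over 65% in size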
Method in brief: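 In PBS pH 7.4 with 2% DMSO, each compound met 4 uM MSTI for one hour at ambient temperature, shielded from light, before fluorescence detection.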

Structure (SMILES)	activity change, negative = thiol reactive
O=C(O)C(=O)c1cn(Cc2ccccc2)c2ccc(-c3ccc(OC(F)(F)F)cc3)cc12	7.35%
C[C@H]1O[C@@H](O[C@H]2[C@@H](O)C[C@H](O[C@H]3[C@@H](O)C[C@H](O[C@H]4CC[C@@]5(C)[C@H](CC[C@@H]6[C@@H]5CC[C@]5(C)[C@@H](C7=CC(=O)OC7)CC[C@]65O)C4)O[C@@H]3C)O[C@@H]2C)C[C@H](O)[C@@H]1O	168% [at 25.6 µM]
CNC(=O)c1ccc(N2C(=S)N(c3ccc(C#N)c(C(F)(F)F)c3)C(=O)C23CCC3)cc1F	190%

test system: Nanoluciferase (engineered Oplophorus gracilirostris luciferase); experiment: Primary Nanoluciferase (NLuc) qHTS assay for identification of artifact compounds. (AID 1845222); conditions: NLuc-conditioned medium, Nano-Glo luminescence, 5 min; series mostly up to 54.1 µM; activity, negative = inhibition: at the top concentration;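 note: NLuc secreted into diluted conditioned medium of S16 cells; 0% = DMSO and -100% = no enzyme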
Method in brief: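 S16 cell supernatant NLuc, 1:55; cpds qHTS; 15 min RT dark; Nano-Glo substrate 1:100, 5 min; luminescence; Hill fit of % inhibition.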

Structure (SMILES)	activity, negative = inhibition
COC[C@H]1OC(=O)c2coc3c2[C@@]1(C)C1=C(C3=O)C2CCC(=O)[C@@]2(C)C[C@H]1OC(C)=O (stereo partly drawn)	-16.6%
O=C(O)C(=O)c1cn(Cc2ccccc2)c2ccc(-c3ccc(OC(F)(F)F)cc3)cc12	4.34%
C[C@H]1O[C@@H](O[C@H]2[C@@H](O)C[C@H](O[C@H]3[C@@H](O)C[C@H](O[C@H]4CC[C@@]5(C)[C@H](CC[C@@H]6[C@@H]5CC[C@]5(C)[C@@H](C7=CC(=O)OC7)CC[C@]65O)C4)O[C@@H]3C)O[C@@H]2C)C[C@H](O)[C@@H]1O	0% [at 25.7 µM]
CNC(=O)c1ccc(N2C(=S)N(c3ccc(C#N)c(C(F)(F)F)c3)C(=O)C23CCC3)cc1F	1.32%

test system: not listed separately; experiment: Primary redox qHTS assay for identification of artifact compounds. (AID 1845223); conditions: Amplex Red/HRP redox cycling with DTT, fluorescence; series mostly up to 53.8 µM; redox activity (% of DA3003): at the top concentration;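 note: 0% = DMSO and 100% = reference compound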
Method in brief: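 Redox-cycling detection via DTT (250 uM final) oxidation coupled to Amplex Red (25 uM)/HRP (250 mU/mL) in HBSS. 15 min preincubation plus 30 min after DTT, room temperature. Ex/Em 525/598 nm; 4-parameter Hill fit against DMSO and 10 uM DA3003.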

Structure (SMILES)	redox activity (% of DA3003)
O=C(O)C(=O)c1cn(Cc2ccccc2)c2ccc(-c3ccc(OC(F)(F)F)cc3)cc12	5.46%
C[C@H]1O[C@@H](O[C@H]2[C@@H](O)C[C@H](O[C@H]3[C@@H](O)C[C@H](O[C@H]4CC[C@@]5(C)[C@H](CC[C@@H]6[C@@H]5CC[C@]5(C)[C@@H](C7=CC(=O)OC7)CC[C@]65O)C4)O[C@@H]3C)O[C@@H]2C)C[C@H](O)[C@@H]1O	-4.46% [at 25.6 µM]
CNC(=O)c1ccc(N2C(=S)N(c3ccc(C#N)c(C(F)(F)F)c3)C(=O)C23CCC3)cc1F	19.3%

test system: not listed separately; experiment: Quantitative High-Throughput drug screen in 47 multiple myeloma cell lines against the NCATS MIPE library collection: FR4_PLB cell viability assay (AID 1918924; note: nearly all actives have a fitted effect of over 35% in size; note: potency is the fitted concentration of half-maximal effect;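 for viability (% of DMSO control): 100% = DMSO-treated cells and 0% = wells with media only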); conditions: FR4_PLB myeloma cells viability, CellTiter-Glo ATP, 48 h; series mostly up to 45.8 µM; viability (% of DMSO control): at the top concentration
Method in brief: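 Steps: seed 500 cells per well; pin-transfer MIPE 4.0 library; incubate 48 h at 37C, 5% CO2, humidified; add CellTiter-Glo, 5 min room temperature; read luminescence.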

Structure (SMILES)	Potency	viability (% of DMSO control) [%]
Cc1sc2c(c1C)C(c1ccc(Cl)cc1)=N[C@@H](CC(=O)OC(C)(C)C)c1nnc(C)n1-2	0.332 µM (active)	
C=C(C)[C@H]1Cc2c(ccc3c2O[C@@H]2COc4cc(OC)c(OC)cc4[C@@H]2C3=O)O1	0.935 µM (active)	
O=P1(NCCCl)OCCCN1CCCl (stereo not drawn)	16.6 µM (active)	
COC[C@H]1OC(=O)c2coc3c2[C@@]1(C)C1=C(C3=O)C2CCC(=O)[C@@]2(C)C[C@H]1OC(C)=O (stereo partly drawn)	11.8 µM (active)	
CN(C)CCc1ccc(O)cc1		113
O=C(O)C(=O)c1cn(Cc2ccccc2)c2ccc(-c3ccc(OC(F)(F)F)cc3)cc12		108
Cn1cc(C2=C(c3cn(C4CCN(Cc5ccccn5)CC4)c4ccccc34)C(=O)NC2=O)c2ccccc21	16.6 µM (active)	
CNC(=O)c1ccc(N2C(=S)N(c3ccc(C#N)c(C(F)(F)F)c3)C(=O)C23CCC3)cc1F		104
CC1=C2C[C@@H]3[C@@H](CC=C4C[C@@H](O)CC[C@@]43C)[C@@H]2CC[C@]12O[C@H]1C[C@H](C)CN[C@H]1[C@H]2C	10.5 µM (active)	
COC1(CS(=O)c2ccccc2)CCN(CCc2c[nH]c3ccc(F)cc23)CC1 (stereo not drawn)		97.2
CN(C)CCN(C)CCc1ccc(Cl)c(Cl)c1		116
CN1CCN(C(=O)O[C@H]2c3nccnc3C(=O)N2c2ccc(Cl)cn2)CC1		122
C[C@@H]1[C@@H](CC(C[C@H]2O[C@@H]3O[C@]4(C)CC[C@@H]5[C@H](C)CC[C@@H]([C@H]2C)[C@@]35OO4)C[S+](=O)([O-])c2ccc(COC(=O)N(C)C)cc2)O[C@@H]2O[C@]3(C)CC[C@H]4[C@H](C)CC[C@@H]1[C@@]24OO3 (stereo partly drawn)	0.209 µM (active)	
